Bioassay records from PubChem BioAssay.
An excerpt weighted towards active compounds, which were near 3.3% of everything screened.
PRMT1 FP inh – PRMT1 (human) inhibition, primary screen. Q99873. recombinant PRMT1, activity-based probe fluorescence polarization. inhibition, % at 2.79 µM. 370,000 tested, 1.3% active. AID 652257;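 active = inhibition above about 21% made by adding two undisclosed values, limit read from the data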
MBD2 DNA inh – blocks human MBD2 binding to methylated DNA; inhibition, % at 4.4 µM; 370,000 tested, 0.31% active; Q9UBB5; AID 686964; TR-FRET, MBD2 binding to methylated oligonucleotide; in the data active = inhibition above about 13%
Target sequence (Q9UBB5 whole entry, looked up): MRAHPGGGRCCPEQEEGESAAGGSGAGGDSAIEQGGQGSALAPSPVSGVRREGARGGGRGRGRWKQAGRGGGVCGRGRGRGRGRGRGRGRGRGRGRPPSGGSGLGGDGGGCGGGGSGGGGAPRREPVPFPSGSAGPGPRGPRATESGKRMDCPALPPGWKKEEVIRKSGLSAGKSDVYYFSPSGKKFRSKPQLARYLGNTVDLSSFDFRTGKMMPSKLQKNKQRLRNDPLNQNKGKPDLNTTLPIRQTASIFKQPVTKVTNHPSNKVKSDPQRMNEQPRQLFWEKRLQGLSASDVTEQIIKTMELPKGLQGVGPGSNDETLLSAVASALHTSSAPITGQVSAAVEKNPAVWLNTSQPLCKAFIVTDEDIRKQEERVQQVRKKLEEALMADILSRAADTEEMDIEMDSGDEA
PfM18AAP inh – PfM18AAP enzyme inhibition; recombinant PfM18AAP, H-Glu-NHMec fluorogenic cleavage; inhibition, % at 7.35 µM; 290,000 tested, 1.2% active;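 active = inhibition above the campaign mean inhibition over all tested compounds plus 3 SD, cut at about 28% in these data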;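 also: 0% = plate median of test compound wells and 100% = 2 mM ZnCl2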
PfG6PD inh – PfG6PD (Plasmodium falciparum) enzyme inhibition. PfGluPho enzyme, NADPH resazurin-diaphorase fluorescence. 350,000 tested, 0.78% active. inhibition, % at 20 µM;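 active = inhibition reaching at least a set limit at 20 µM in the primary screen, cut at about 59% in these data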;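 also: 0% = DMSO wells with substrate and 100% = DMSO wells lacking glucose-6-phosphate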
UHRF1 binding – blocks human UHRF1 binding to methylated DNA; UHRF1 binding to methylated oligo, TR-FRET; inhibition, % at 4.4 µM; 370,000 tested, 0.75% active; AID 687016; in the data active = inhibition above about 21%;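 also: UHRF1 SRA domain binding a hemimethylated CpG hairpin DNA probe; 0% = median of test compound wells and 100% = reference inhibitor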
PfG6PD confirm – confirmation of Plasmodium falciparum G6PD inhibitors; inhibition, % at 20 µM; 2,400 tested, 34% active; shares compounds with PfG6PD inh; AID 504753; recombinant PfGluPho, NADPH-diaphorase-resazurin fluorescence;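 active = inhibition of at least 50% at 20 µM in any single replicate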;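 also: 0% = DMSO with substrate and 100% = DMSO lacking glucose-6-phosphate substrate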
Diaph ctr 10uM – inhibits diaphorase or oxidizes, flagging false PfG6PD hits; shares compounds with PfG6PD inh; diaphorase-coupled resazurin reduction, fluorescence, NADPH 10 uM; inhibition, % at 20 µM; 820 tested, 39% active; AID 504862;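 active = average inhibition reaching 50% or more with the compound at 20 µM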;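 also: resorufin red fluorescence formed as diaphorase reduces resazurin using NADPH; 0% = DMSO with enzyme and 100% = DMSO without enzyme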
Diaphorase 30uM – diaphorase inhibition or oxidation at 30 uM NADPH. shares compounds with PfG6PD inh. 820 tested, 29% active. AID 504863. inhibition, % at 20 µM. Diaphorase/resazurin coupled assay, resorufin fluorescence;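 active = inhibition averaging 50% or more, tested at 20 µM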;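 also: 0% = DMSO with enzyme and 100% = DMSO wells lacking diaphorase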
PRMT1 confirm – PRMT1 (human) inhibition, FP confirmation; shares compounds with PRMT1 FP inh; recombinant His-PRMT1, activity-based probe fluorescence polarization; inhibition, % at 2.79 µM; 3,300 tested, 42% active; AID 687036;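 active = mean inhibition across replicates above the hit cutoff derived for the earlier primary screen, cut at about 22% in these data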
The depositor's hits bear a star; . = no result given.

SMILES	PRMT1 FP inh	MBD2 DNA inh	PfM18AAP inh	PfG6PD inh	UHRF1 binding	PfG6PD confirm	PRMT1 confirm	others
Cc1ccc(SSc2cc(C)ccc2N)c(N)c1	70*	0	.	64*	-12	42	87*
COc1ccc(-c2ncncc2-c2csc(C)n2)c(O)c1OC	1	2	-3	-22	2	.	.
Cc1ccc(SC2=C(N(C)C)C(=O)c3ccccc3C2=O)cc1	52*	-13	.	65*	-5	14	49*
O=C1/C(=C/c2ccccc2O)SC(=S)N1Cc1cccnc1	55*	4	8	62*	4	-9	35*
COc1ccc(-n2sc3ccccc3c2=O)cc1	82*	-2	.	125*	9	109*	82*	Diaph ctr 10uM=-26;Diaphorase 30uM=-12
CCOc1cc(C2Nc3cccc4cccc(c34)N2)ccc1O	.	.	7	8	.	.	.
O=C(NCCOc1ccccc1)C1Nc2ccc(OC(F)(F)F)cc2C2C=CCC12 (stereo not drawn)	9	-3	.	9	-1	.	.
Cc1cccc(NC(=O)NNC(=O)c2cc3ccccc3cc2O)c1C	1	0	8	-16	1	.	.
O=C(Nc1cccc(-c2ccc3nncn3n2)c1)c1ccco1	-1	-3	-3	4	4	.	.
N#CC(C#N)=C1C=CC=CN1/C(=C\c1ccccc1Cl)C(=O)c1ccccc1	29*	1	3	78*	-2	57*	32*	Diaph ctr 10uM=-5;Diaphorase 30uM=-2
O=C(Nc1ccc(Cl)c(Cl)c1)C1CCN(c2ncccn2)CC1	2	3	.	.	3	.	.
C[C@H]1[C@@H](NCc2cccs2)CC[C@@]23CCCN2C(=O)CCC[C@@H]13	0	3	.	.	-3	.	.
Cc1ccc(/C=C2\SC(=S)N(C3CCS(=O)(=O)C3)C2=O)o1 (stereo not drawn)	21	-4	26	20	17	.	.
C=CCN1C[C@H](COC(=O)CSc2ccccc2)Oc2cccc(F)c2S1(=O)=O	3	1	.	.	0	.	.
COc1cccc(/C=C2/CCC(CN(C)C)C2=O)c1 (stereo not drawn)	41*	10	.	70*	9	39	71*
O=C1NC(=Nc2ccc(Cl)cc2)/C(=C/c2ccco2)S1	14	2	8	34	0	.	.
Cc1ccc(S(=O)(=O)NNc2nc3ccccc3nc2C(F)(F)F)cc1	81*	-6	0	65*	-5	20	18
COC(=O)[C@]12C[C@H](CC(=O)NCC34CC5CC(CC(C5)C3)C4)C(=O)N(CCc3ccc(OC)c(OC)c3)C1=C[C@H](C(C)C)O[C@@H]2C1CC1	6	4	.	.	-1	.	.
COc1cccc(CNC(=O)[C@H]2CCCN2C(=O)[C@H]2CCCN2C(=O)c2ccc(Cl)cc2)c1	0	-4	.	.	-2	.	.
Cc1ccc2oc(C(=O)NCC3CCOCC3)c(C)c2c1	-4	1	0	-6	-1	.	.
Cc1ccc(S(=O)(=O)c2cc(Nc3ccccc3)ccc2O)cc1	10	-1	.	17	-3	.	.
Cc1ccc(/C=C/C(=O)Nc2ccc([N+](=O)[O-])cc2)o1	42*	3	-12	88*	-1	45	4
COc1cc(SSc2cc(OC)cc([N+](=O)[O-])c2N)c(N)c([N+](=O)[O-])c1	76*	-24	31*	112*	-21	100*	90*	Diaph ctr 10uM=-27;Diaphorase 30uM=-20
C[C@H](CO)N1C[C@H](C)[C@H](CN(C)C(=O)Nc2ccc3c(c2)OCO3)OCc2cnnn2CCCC1=O	1	0	.	.	-2	.	.
CC(=O)c1ccc(N2CCN(C(=O)C3CCC3)CC2)cc1	-1	0	2	-6	-4	.	.
SMILES	PRMT1 FP inh	MBD2 DNA inh	PfM18AAP inh	PfG6PD inh	UHRF1 binding	PfG6PD confirm	PRMT1 confirm	others
COc1ccccc1/C=N/NC(=O)CSc1cc(C)nc2ccccc12	33*	1	0	83*	3	68*	1	Diaph ctr 10uM=69*;Diaphorase 30uM=53*
CSc1ccc(CNC(=O)C2CCC(=O)N(CCc3ccc(Cl)cc3)C2)cc1 (stereo not drawn)	-2	3	.	10	-1	.	.
N#Cc1c(-c2ccco2)c2c([nH]c1=S)CCCC2	59*	4	.	71*	5	34	25*
CN(C)c1ccc(C(=S)N2CCN(Cc3ccccc3)CC2)cc1	55*	3	55*	69*	-1	46	64*
O=C1C=C(c2c(O)ccc3ccccc23)c2ccccc2C1=O	41*	-2	.	118*	3	111*	40*	Diaph ctr 10uM=96*;Diaphorase 30uM=97*
CC(=O)NC(=S)Nc1ccc(NC(=S)NC(=O)/C=C/c2ccco2)cc1	9	0	-6	3	-2	.	.
CC(=O)Nc1ccc(NC(=O)C2CC(=O)N(Cc3ccco3)C2)cc1 (stereo not drawn)	2	-1	.	3	0	.	.
CCN1CCN(CCC(=O)Nc2ccc(F)c(F)c2)CC1	0	3	9	3	0	.	.
COc1ccc(Nc2nnc(SCc3cc(=O)n4ccsc4n3)s2)cc1	29*	-4	10	82*	-5	47	35*
CCOC(=O)Cc1nc(N2CCN(CCO)CC2)c2c(C)c(C(=O)OCC)sc2n1	4	-2	.	.	1	.	.
O=C(COC(=O)CSc1ccc([N+](=O)[O-])cc1)NCCCc1ccccc1	42*	-4	-6	66*	-2	-9	4
O=C1C=CC(=O)N1CCNc1ncc(C(F)(F)F)cc1Cl	92*	6	-123	79*	-1	66*	90*	Diaph ctr 10uM=-5;Diaphorase 30uM=-11
CCCC(=O)NC1=C(Cl)C(=O)c2ccccc2C1=O	95*	-14	.	128*	-9	116*	94*	Diaph ctr 10uM=99*;Diaphorase 30uM=97*
CC(C)(C)c1ccc(O)c(O)c1	26*	-6	.	81*	0	72*	17	Diaph ctr 10uM=8;Diaphorase 30uM=2
COc1ccc(O)c(/C=c2/sc3nc4cc(C)c(C)cc4n3c2=O)c1	39*	1	7	68*	-3	33	70*
